Most compounds without a hit are left out; they make up all but 2.5% or so of the library.
GRK2 aptamer HTS = human GRK2 inhibition via aptamer displacement; 330,000 compounds, 0.59% hits; bead flow cytometry, FAM-aptamer displacement from GRK2; P25098; inhibition of aptamer binding, % at 10 µM;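 active means inhibition of aptamer binding above 40%, roughly 3 SD of noise, on plates passing a quality check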;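 further: median bead fluorescence of bound FAM aptamer so fluorescent compounds give negative values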
Target sequence (P25098 whole entry, looked up): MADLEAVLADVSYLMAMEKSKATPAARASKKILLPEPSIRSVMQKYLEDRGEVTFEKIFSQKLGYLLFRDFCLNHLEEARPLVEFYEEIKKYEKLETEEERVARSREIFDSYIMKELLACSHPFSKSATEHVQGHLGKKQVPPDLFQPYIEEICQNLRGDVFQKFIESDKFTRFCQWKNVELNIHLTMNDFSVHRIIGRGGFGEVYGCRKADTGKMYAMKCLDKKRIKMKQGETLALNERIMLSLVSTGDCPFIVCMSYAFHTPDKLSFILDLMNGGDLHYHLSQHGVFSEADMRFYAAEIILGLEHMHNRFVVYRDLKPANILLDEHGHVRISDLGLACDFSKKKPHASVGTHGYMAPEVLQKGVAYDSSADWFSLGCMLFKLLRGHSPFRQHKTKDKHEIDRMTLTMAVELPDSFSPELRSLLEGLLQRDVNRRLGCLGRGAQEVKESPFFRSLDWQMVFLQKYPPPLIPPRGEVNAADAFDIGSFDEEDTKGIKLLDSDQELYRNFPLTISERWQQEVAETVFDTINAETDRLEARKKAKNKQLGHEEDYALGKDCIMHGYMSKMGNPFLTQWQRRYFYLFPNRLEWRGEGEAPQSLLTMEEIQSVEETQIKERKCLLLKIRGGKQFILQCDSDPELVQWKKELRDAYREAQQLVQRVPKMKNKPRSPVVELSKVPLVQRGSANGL
MEKK3 PB1 HTS = modulators (inhibitors or enhancers) of MEK5 binding to human MEKK3 PB1 domain; Q99759; bead-based flow cytometry, Alexa488-MEK5 binding to MEKK3; actives lie on both sides; 0 = blocked by unlabeled MEK5, 100 = vehicle; binding response (% of control), % at 10 µM; 290,000 compounds, 1.4% hits;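 active means binding response more than 3 SD above or below the average of its plate-row segment, actives on both sides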;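 further: Alexa488 bead fluorescence after subtracting the streptavidin-only scavenger bead signal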
MEKK2wt PB1 HTS = raises or lowers MEK5 binding to wildtype human MEKK2 PB1 domain; 290,000 compounds, 1.1% hits; Q9Y2U5; AID 1531; bead flow cytometry, Alexa488-MEK5 binding to MEKK2 WT; actives lie on both sides; binding response (% of control), % at 10 µM; in the data active means binding response below about 67% or above about 130%
MEKK2 mut-MEK5 = signal of MEK5 binding to mutant human MEKK2 PB1 domain. percent response, % at 10 µM. 290,000 compounds, 0.35% hits. AID 1530. bead flow cytometry, Alexa488-MEK5 binding to MEKK2 mutant; in the data active means percent response above about 24%, passing the limit was not always enough
MEKK2wt confirm = raises or lowers MEK5 binding to wildtype human MEKK2, retest | 5,900 compounds, 2.4% hits | shares compounds with MEKK3 PB1 HTS | binding response (% of control), % at 10 µM | bead flow cytometry, Alexa488-MEK5 binding to MEKK2 WT; actives lie on both sides; in the data active means binding response below about 16% or above about 210%; inactive means in between
MEKK2mut confirm = signal of MEK5 binding to mutant human MEKK2, retest | shares compounds with MEKK3 PB1 HTS | bead flow cytometry, Alexa488-MEK5 binding to MEKK2 mutant | percent response, % at 10 µM | 5,900 compounds, 2% hits | AID 1893; in the data active means percent response mostly above about 71%, no sharp cut-off; inactive means mostly below about 38%;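 further: higher means compound restores mutant binding toward wildtype level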
MEKK3-MEK5 inh = MEKK3-MEK5 PB1 inhibition, single concentration confirmation. shares compounds with MEKK3 PB1 HTS. bead flow cytometry, Alexa488-MEK5 binding to MEKK3; hits give low values. binding response (% of control), % at 10 µM. 5,900 compounds, 1.8% hits. AID 1894;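 active means binding response below 72% of control, or above a set upper limit, though filed actives all read lower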
Large screens that a line does not name were inactive (follow-up assays come after a bar, where shown); [ ] = dose if it differs, or a comment.

COc1cccc(NC(=O)c2ccc(NCCCN3CC(C)CC(C)C3)c([N+](=O)[O-])c2)c1 (stereo not given)	MEKK2wt PB1 HTS 139 (no result: GRK2 aptamer HTS) | MEKK2wt confirm inactive | MEKK2mut confirm inactive | MEKK3-MEK5 inh inactive
COc1ccc(NC(=O)CS(=O)CC(=O)NC2CCCc3ccccc32)cc1 (stereo not given)	none
COc1cc(C(=O)N2CCN(Cc3ccc4c(c3)OCO4)CC2)cc(OC)c1OC	MEKK2 mut-MEK5 28 | MEKK2wt confirm inactive | MEKK2mut confirm inactive | MEKK3-MEK5 inh inactive
O=C(CSc1c[nH]c2ccccc12)N1CCCc2ccccc21	none
CN(CC(=O)NCc1cccs1)S(=O)(=O)c1cccc2nsnc12	MEKK3 PB1 HTS 2.0[inhibitor], MEKK2wt PB1 HTS 3.0[inhibitor] | MEKK2wt confirm inactive | MEKK2mut confirm inactive | MEKK3-MEK5 inh inactive
C#CCn1c(=NC(=O)c2cccs2)sc2cccc(OCC)c21	none
Cc1ccc(C(=O)N/C(=C/c2ccc(-c3ccc([N+](=O)[O-])cc3)o2)C(=O)NCCCN(C)C)cc1	none (no result: MEKK3 PB1 HTS, MEKK2wt PB1 HTS, MEKK2 mut-MEK5)
COc1ccc(OCc2n(CC(=O)OC3CC(C)CCC3C(C)C)c3ccccc3[n+]2C)cc1 (stereo not given)	MEKK2wt PB1 HTS 162 | MEKK2wt confirm inactive | MEKK2mut confirm inactive | MEKK3-MEK5 inh inactive
O=C1CC(c2ccccc2)CN1C(=O)c1cccnc1 (stereo not given)	MEKK3 PB1 HTS 141 | MEKK2wt confirm inactive | MEKK2mut confirm inactive | MEKK3-MEK5 inh inactive
COC(=O)C1CCN(Cc2ccc(OCCCN3CCN(c4ccc([N+](=O)[O-])cc4)CC3)cc2)CC1	MEKK2wt PB1 HTS 144 | MEKK2wt confirm inactive | MEKK2mut confirm inactive | MEKK3-MEK5 inh inactive
CCc1c(C)nc2ncnn2c1N1CCC(C(=O)NCc2cccs2)CC1	MEKK3 PB1 HTS 3.0[inhibitor], MEKK2wt PB1 HTS 6.0[inhibitor] | MEKK2wt confirm inactive | MEKK2mut confirm inactive | MEKK3-MEK5 inh inactive
CC1CN(C(=O)CSc2cn(CC(=O)N3CCOCC3)c3ccccc23)CC(C)O1 (stereo not given)	none
COc1ccc(NC(=O)c2cc(-c3ccc(C)cc3)on2)cc1OC	none
CCN(CC)CCN1C(=O)/C(=C\c2ccc(Cl)c([N+](=O)[O-])c2)SC1=Nc1ccc(OC)cc1	MEKK2wt PB1 HTS 197.0, MEKK2 mut-MEK5 36.0 | MEKK2wt confirm inactive | MEKK2mut confirm inactive | MEKK3-MEK5 inh inactive
O=C1N=c2ccccc2=C1c1c(O)[nH]c2c(C(F)(F)F)cccc12	none
C=C1CCC[C@]2(C)C[C@H]3OC(=O)C(CNC(C)CCCC(C)C)[C@H]3CC12 (stereo not given in full)	MEKK2wt PB1 HTS 138 | MEKK2wt confirm inactive | MEKK2mut confirm inactive | MEKK3-MEK5 inh inactive
CC(C)(C)C(=O)COC(=O)c1cc2ccccc2cc1O	MEKK3 PB1 HTS 67.0[inhibitor] | MEKK2wt confirm inactive | MEKK2mut confirm inactive | MEKK3-MEK5 inh inactive

High-throughput results from PubChem.
